CYP2C9 inhib – human CYP2C9 inhibition; inhibition, % at 5 µM; 96,000 tested, 20% active; CYP2C9 Supersomes, luciferin-H conversion, luminescence; AID 777;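 active = blocking of liver enzyme CYP2C9 beyond about 50% at 5 µM, limit read from the data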
CYP2C9 activ – increases human cytochrome P450 2C9 activity; P11712; recombinant CYP2C9, luciferin-H conversion, luminescence; active compounds read high; factor 1 = untreated enzyme, 0 = blocked; activation factor at 5 µM; 96,000 tested, 1.4% active;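 active = activation factor of 2 or more for CYP2C9 at a 5 µM dose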;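 also: 0 = sulfaphenazole-blocked wells and 1 = vehicle-only wells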
Cav32 inh – human Cav3.2 channel inhibition, primary screen. O95180. Cav3.2-expressing cells, Fluo-4 calcium fluorescence FDSS; active compounds read low. B-score at 10 µM. 100,000 tested, 4% active;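 active = single-dose well whose peak fluorescence ratio is a statistical outlier from its plate by either plate-standardised score or position-corrected B-score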
CYP2C19 act – increases human CYP2C19 enzyme activity; P33261; activation factor at 5 µM; recombinant CYP2C19, luciferin-H EGE luminescence; active compounds read high; 0 = fully inhibited enzyme, 1 = untreated enzyme; AID 1025; 96,000 tested, under 10 active;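 active = activation factor of at least 2 at 5 µM in the primary screen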;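 also: 0 = wells with 2.5 mM tranylcypromine and 1 = vehicle-only wells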
Target sequence (P33261 whole entry, looked up): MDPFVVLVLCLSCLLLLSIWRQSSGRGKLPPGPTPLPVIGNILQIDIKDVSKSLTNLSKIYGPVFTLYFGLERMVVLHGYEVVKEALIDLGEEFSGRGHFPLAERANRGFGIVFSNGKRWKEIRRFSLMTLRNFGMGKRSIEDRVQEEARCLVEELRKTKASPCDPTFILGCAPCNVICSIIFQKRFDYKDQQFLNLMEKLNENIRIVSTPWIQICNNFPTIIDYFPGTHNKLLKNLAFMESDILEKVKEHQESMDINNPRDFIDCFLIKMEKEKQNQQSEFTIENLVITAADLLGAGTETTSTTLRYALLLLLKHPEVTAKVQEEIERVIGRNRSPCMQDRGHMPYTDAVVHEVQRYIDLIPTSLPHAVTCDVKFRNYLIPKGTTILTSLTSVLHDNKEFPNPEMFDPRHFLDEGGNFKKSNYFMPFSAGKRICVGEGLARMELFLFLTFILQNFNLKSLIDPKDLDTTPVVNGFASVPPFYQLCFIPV
CYP2C19 inhib – human CYP2C19 inhibition; 96,000 tested, 21% active; P33261; inhibition, % at 5 µM; CYP2C19 Supersomes, luciferin-H EGE luminescence, 30 min;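 active = CYP2C19 inhibition above a set limit at 5 µM in the primary screen, cut at about 50% in these data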;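 also: plate controls were negative control wells for no effect and 2.5 mM tranylcypromine positive control for full effect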
* marks the source's active call; other numbers are inactive results. Sampled rows, rich in hits. Any-hit rate of the full collection: about 27%.

How did Cc1onc(-c2ccccc2)c1C(=O)Nc1nc2c(s1)CCCC2 do in these assays?
CYP2C9 inhib: 46.1; CYP2C9 activ: 0.5; Cav32 inh: 0.0593; CYP2C19 act: 0.7; CYP2C19 inhib: 27.5

How did CC(C)(C)n1nnnc1C(c1ccncc1)N1CCCCCC1 (centres undefined) do in these assays?
CYP2C9 inhib: 73.4*; CYP2C9 activ: 0.3; Cav32 inh: -0.408; CYP2C19 act: 0.2; CYP2C19 inhib: 83.1*

How did CCOC(=O)c1sc(C)c(C(=O)NC2CCCCC2)c1N do in these assays?
CYP2C9 inhib: -132.0; CYP2C9 activ: 2.3*; Cav32 inh: -0.215; CYP2C19 act: 0.9; CYP2C19 inhib: 6.7

Results for CCN(CC(=O)Nc1ccc2c(c1)CCC2)Cc1nc2ccccc2c(=O)[nH]1 ?
CYP2C9 inhib: 89.3*; CYP2C9 activ: 0.1; Cav32 inh: -1.89; CYP2C19 act: 0.1; CYP2C19 inhib: 91.8*

What do the screens show for `CCN(CC)C(=O)Cn1nc(C)c2ccccc2c1=O`?
CYP2C9 inhib: -9.3; CYP2C9 activ: 1.1; Cav32 inh: 1.23; CYP2C19 act: 1; CYP2C19 inhib: -0.6

How did CCO[C@H]1OC(C(=O)Nc2ccccc2)=C[C@@H](c2ccc(C(F)(F)F)cc2)[C@@H]1CCCO do in these assays?
Cav32 inh: -2.05

How did O=C(NC(c1ccccc1)c1ccccc1)C1CCCN(S(=O)(=O)c2cnc[nH]2)C1 (centres undefined) do in these assays?
CYP2C9 inhib: 76.4*; CYP2C9 activ: 0.2; Cav32 inh: -0.193; CYP2C19 act: 0.7; CYP2C19 inhib: 31.0

How did Cc1ccc2[nH]c(=O)c(C(c3nnnn3CCc3ccccc3)N3CCOCC3)cc2c1 (centres undefined) do in these assays?
CYP2C9 inhib: -1.1; CYP2C9 activ: 1; Cav32 inh: -1.02; CYP2C19 act: 1; CYP2C19 inhib: -2.4

What do the screens show for `N/C(=N\c1nc2c(c(=O)[nH]1)CCC2)Nc1ccccc1C(F)(F)F`?
Cav32 inh: 0.172

Results for COc1cc(NC(=O)c2ccc3c(c2)OCO3)ccc1NC(=O)c1ccco1 ?
Cav32 inh: 0.659

Results for C=CCn1c(NC(=O)c2ccc(Br)o2)c(C(=O)OCC)sc1=S ?
CYP2C9 inhib: 88.2*; CYP2C9 activ: 0.1; Cav32 inh: -0.865; CYP2C19 act: 0.7; CYP2C19 inhib: 25.3

What do the screens show for `COC(=O)Nc1ccc(OC)c(OC)c1`?
CYP2C9 inhib: 10.1; CYP2C9 activ: 0.9; Cav32 inh: -0.315; CYP2C19 act: 0.9; CYP2C19 inhib: 9.2

How did O=C(NC(c1ccccc1)c1ccccc1)c1ccc(S(=O)(=O)C(F)F)cc1 do in these assays?
CYP2C9 inhib: 20.4; CYP2C9 activ: 0.8; Cav32 inh: 0.111; CYP2C19 act: 1.1; CYP2C19 inhib: -8.3

Results for CC(=O)n1cc([C@@H]2C=C(C(=O)Nc3ccccc3)O[C@H](OCCCCO)C2)c2ccccc21 ?
Cav32 inh: -0.0988

How did CCN(CC)S(=O)(=O)c1cccc(C(=O)N[C@H](C(=O)NCc2ccc(Cl)cc2)C(C)C)c1 do in these assays?
CYP2C9 inhib: 97.2*; CYP2C9 activ: 0; Cav32 inh: -9.8*; CYP2C19 act: 0.7; CYP2C19 inhib: 28.6

What do the screens show for `CCN1CC2=C(OC(N)=C(C#N)C2c2cccs2)/C(=C\c2cccs2)C1` (centres undefined)?
CYP2C9 inhib: 18.2; CYP2C9 activ: 0.8; Cav32 inh: -3.46*; CYP2C19 act: 0.9; CYP2C19 inhib: 5.7

How did CCCn1c(SCC(=O)Nc2nc(C)c(C(=O)OC)s2)nnc1C(C)C do in these assays?
CYP2C9 inhib: 27.9; CYP2C9 activ: 0.7; Cav32 inh: -0.0563; CYP2C19 act: 0.6; CYP2C19 inhib: 37.9

How did O=C(OCCN1CCN(c2ncc(C(F)(F)F)cc2Cl)CC1)c1ccc(Cl)cc1 do in these assays?
CYP2C9 inhib: 67.2*; CYP2C9 activ: 0.3; Cav32 inh: -0.0305; CYP2C19 act: 0.9; CYP2C19 inhib: 13.5

Results for COc1ccccc1N(CC(=O)NCc1cccnc1)S(C)(=O)=O ?
CYP2C9 inhib: -9.1; CYP2C9 activ: 1.1; Cav32 inh: 0.304; CYP2C19 act: 0.7; CYP2C19 inhib: 28.0

What do the screens show for `O=C(CCc1nc2ccccc2[nH]c1=O)OCC(=O)c1cccc2ccccc12`?
CYP2C9 inhib: -12.9; CYP2C9 activ: 1.1; Cav32 inh: -0.339; CYP2C19 act: 1.1; CYP2C19 inhib: -5.4

What do the screens show for `Cc1cc(C)cc(COn2ccnc2)c1`?
CYP2C9 inhib: 45.9; CYP2C9 activ: 0.5; Cav32 inh: 0.0599; CYP2C19 act: 0.3; CYP2C19 inhib: 68.7*

Screens (PubChem)
